# High-throughput results from PubChem BioAssay.
# aSyn yeast inh – qHTS of alpha-syn Inhibitors | Yeast expressing alpha-synuclein, growth rescue, BacTiter-Glo, 24 h | Potency, µM (highest dose often 46.1 µM), without a hit: at the top dose growth rescue (activation), most hits filed as activators | 370,000 tested, 0.14% active | AID 652106, 2013; also: % of control where 0% means no effect; nearly all actives have a fitted effect of over 65% in size
#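 Screening used galactose-induced yeast with toxic alpha-synuclein levels, exposed to compound for 24 hr at 30 deg C. Cell growth, read with BacTiter-Glo luminescence, gave the measured signal.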
# TDP43 rescue – qHTS of TDP-43 Inhibitors. TDP-43 expressing yeast growth rescue, BacTiter-Glo, 24 h. Potency, µM (series often up to 46.1 µM), for the others: at the highest dose growth rescue (activation), actives largely listed as activators. 410,000 tested, 1.8% active; also: % of control where 0% means no effect; nearly all actives have a fitted effect of over 50% in size
#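 Growth rescue of TDP-43-toxic yeast measured as ATP luminescence (BacTiter-Glo). Cells grown to mid-log in raffinose, induced in galactose at OD600=0.02, exposed to compound 24 hr at 30 deg C.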
# FUS yeast rescue – qHTS for Suppressors of FUS Proteinopathy: Primary screen using FUS-linked yeast assay | S. cerevisiae FUS-expressing, growth rescue, OD600, 24 h | Potency, µM (titrated, usually from 76.6 µM), usual class: activators | 390,000 tested, 0.24% active | AID 1347120, 2019;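 also: plate controls were DMSO vehicle for no effect and reference control for full effect; nearly all actives have a fitted effect of over 55% in size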
#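 Galactose (2%) drives FUS expression in yeast precultured in raffinose; seeding density OD 0.005. Test compounds incubated 24hr at 30C and 99% humidity before absorbance at 600 nm was measured.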
# Abeta rescue – qHTS for compounds that reverse cellular toxicity of Amyloid beta (A-beta) peptide in yeast: Primary Screen; AID 1347071, 2019; Potency, µM (top dose mostly 46.1 µM), actives largely listed as activators; yeast expressing A-beta42, growth rescue, OD600, 48 h; response scale: 0% DMSO, 100% iron-clioquinol control; 410,000 tested, 0.063% active; also: nearly all actives have a fitted effect of over 55% in size
#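 Yeast A-beta toxicity model in growth medium with pinned compounds, 48 h at 30 C; growth read as absorbance at 600 nm. Normalized to FeCl3/clioquinol equimolar mix (positive) and DMSO (negative).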
# An asterisk follows results filed as active; i = inactive; ? = inconclusive; nt = not tested or not shown. Compounds with a hit are over-represented: about 2.1% of the library has one in this group of screens. Calls follow the shape of the dose curve; as a rule, active = well fitted curve in the direction sought with a large enough effect; inconclusive = small, poorly fitted or top-dose-only effect, or another doubt; inactive = no such curve, though single readings can be large; an effect the other way counts as inactive or inconclusive. Potency is read from the fitted curve at half-maximal effect.
SMILES,aSyn yeast inh,TDP43 rescue,FUS yeast rescue,Abeta rescue
Cc1ccccc1-c1ccc2c(c1)C1c3c(-c4ccccc4)nnn3-c3ccccc3C(=O)N1CC2 (stereo not given),2%,?,?,i
N#Cc1cc(NC(=O)c2ccc(Cl)cc2)ccc1Sc1ccccc1,-10%,-41%,i,i
O=S(=O)(NC1CCCCCCC1)OCC(Cl)(Cl)Cl,-16%,35µM*,i,i
O=C(C(=O)N1CCOCC1)c1cn(CCCOc2ccccc2)c2ccccc12,6%,10%,i,i
C[C@]12CC[C@@H](O)C[C@@H]1CC[C@@H]1[C@@H]2CC[C@]2(C)C(=O)CC[C@@H]12,1%,18µM*,i,i
Oc1ccccc1/C=N/[n+]1ccccc1,-1%,-25%,i,i
Cc1cccc(-n2c(/C=C/c3cccc4ccccc34)nc3ccccc3c2=O)c1,nt,35µM*,i,i
CCOc1ccc(S(=O)(=O)NCCc2sc3nc(-c4ccc(C)cc4)nn3c2C)cc1,nt,?,i,i
Cc1oc(-c2ccccc2Cl)nc1CN1C(=O)CN=C(c2ccccc2)c2ccccc21,-31%,35µM*,i,i
O=[N+]([O-])c1ccc(S(=O)(=O)N2CCn3cccc3C2c2ccccc2F)cc1 (stereo not given),nt,22µM*,?,i
COC(=O)C1=C(c2ccc(F)cc2F)C[C@@H]2CC[C@H]1N2C(=O)N1CCC(O)(c2ccc(Cl)cc2)CC1,?,20µM*,?,?
COc1ccc(S(=O)(=O)Cc2ccc(C(=O)N3CCC4(CC3)OCCO4)o2)cc1,-8%,2.5µM*,i,i
COc1ccccc1C1Nc2ccccc2-n2c(-c3ccccc3)c3c(=O)n(C)c(=O)n(C)c3c21 (stereo not given),nt,?,i,i
O=C1C(=O)C(Cl)=C(Cl)C(Cl)=C1Cl,?,4%,i,i
O=C1NCN(c2ccccc2)C12CCN(C(c1cccc3ccccc13)c1nnnn1Cc1ccccc1)CC2 (stereo not given),2%,15%,?,i
COC(=O)C1=C(c2cccc(OCc3ccccc3)c2)C[C@@H]2CC[C@H]1N2C(=O)NCc1ccc(F)cc1,-13%,23%,?,i
CC(C)(C)c1ccc(C(=O)Nc2ccc3nc(SCC(=O)N4CCCC4)sc3c2)cc1,nt,?,?,i
COc1ccc(S(=O)(=O)N(C)C[C@H]2OCCCC[C@H](C)Oc3ccc(N(C)C)cc3C(=O)N([C@H](C)CO)C[C@@H]2C)cc1,?,9%,i,i
CCC(=NCCO)c1c(O)n(C2CCCCC2)c(=O)[nH]c1=O,0%,25%,i,i
Cc1ccc(CN(C)C(=O)c2cccc(S(=O)(=O)N3CCN(c4ccccc4)CC3)c2)cc1,15%,?,nt,i
COc1ccc(-c2cc(C(=O)N3CCN(c4ccccc4OC)CC3)c3cc(C(C)C)ccc3n2)cc1,nt,?,i,i
Cc1nn(-c2nccs2)c2c1C(=O)CC(C)(C)C2Br (stereo not given),-1%,14µM*,i,i
N#Cc1ccccc1Cn1cc(C(=O)c2ccco2)c2ccccc21,2%,15%,i,i
Cc1onc(-c2ccccc2)c1C(=O)N[C@@H]1C(=O)N2C1SC(C)(C)[C@@H]2C(=O)O (stereo not given in full),0%,?,i,i
C/C=C/c1ccc2c(c1)OCO2,0%,7%,i,i
SMILES,aSyn yeast inh,TDP43 rescue,FUS yeast rescue,Abeta rescue
CCCCSc1nc2c(cnn2-c2ccccc2)c(=O)n1N,-29%,16µM*,i,i
CC(=O)O/C(=C1\CC2C3CC=C4CC(OC(C)=O)CCC4(C)C3CCC2(C)C1=O)C(F)(F)F (stereo not given),13µM*,?,nt,i
CCCCC[C@@H]1CCCCC[C@@H](O)C[C@H](O)[C@H](O)/C=C/C(=O)O1,0%,?,i,i
C=CCCC[C@@H]1OC(=O)CNC(=O)C([C@@H](C)CC)NC(=O)[C@@H]2CCCN2C(=O)C([C@@H](C)CC)OC(=O)[C@H](Cc2ccccc2)N(C)C(=O)[C@H](C(C)C)NC(=O)C1(C)C (stereo not given in full),11%,-2%,4µM*,i
COc1ccc(-c2noc(=O)n2Cc2cc(C)ccc2C)cc1,30%,18µM*,i,i
COc1ccc(Nc2nc(N)nc(CSc3nc4ccccc4s3)n2)cc1,nt,20µM*,?,i
